Source: PubChem BioAssay (NCATS)
Results filed as inconclusive are left out. Active and inactive are the calls of the source. Unless noted, calls come from the whole dose curve; as a rule, active = well fitted cell-killing curve with a large enough effect; inconclusive = small, poorly fitted or top-dose-only effect, or effect the other way; inactive = no such curve, though single readings can be large or run the other way.

What was measured:
[1] = Quantitative High-Throughput drug screen in 47 multiple myeloma cell lines against the NCATS MIPE library collection: PCM6_Riken cell viability assay (AID 1919870); note: nearly all actives have a fitted effect of over 30% in size
Method in brief: (§1)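 Plated at 500 cells per well, myeloma lines received MIPE 4.0 compounds by pin tool. Following 48 h culture at 37 °C, CellTiter-Glo luminescence gave viability relative to DMSO and media-only controls.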

[2] = Quantitative High-Throughput drug screen in 47 multiple myeloma cell lines against the NCATS MIPE library collection: OPM2_DSMZ cell viability assay (AID 1919872); note: nearly all actives have a fitted effect of over 30% in size
Method in brief: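 Myeloma cells (500 per well) were exposed to MIPE 4.0 compounds by pin transfer and incubated 48 hours at 37C, 5% CO2. Viability was read as ATP by CellTiter-Glo luminescence, normalised to DMSO (100%) and media-only (0%) wells.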

[3] = Quantitative High-Throughput drug screen in 47 multiple myeloma cell lines against the NCATS MIPE library collection: KMS28BM_JCRB cell viability assay (AID 1919874); note: nearly all actives have a fitted effect of over 35% in size
Method in brief: as §1

[4] = qHTS drug screen for cell cycle checkpoint inhibitors in PARPi-resistant BRCA-mutant ovarian cancer cell lines. (AID 1963452; calls by dose curve); details: PEO1/OlaR viability, CellTiter-Glo luminescence, 96 h; for Z-AUC: stronger effect = lower value
Method in brief: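 PEO1, PEO4 and PEO1/OlaR ovarian cancer cells, 600 per well, exposed 96 h at 37C to a dilution series. Viability read by CellTiter-Glo luminescence, normalized to DMSO and empty wells; activity summarized as Z-AUC.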

[5] = qHTS for identification of novel therapeutic agents for treatment of microphthalmiaassociated transcription factor (MiT) renal cell carcinoma (RCC) (AID 1963991; calls by dose curve); details: CellTiter-Glo, 48 h; for z-score: stronger effect = lower value; for Potency: active = Z-AUC below -0.8 in all three lines
Method in brief: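 Viability of three TFE3-fusion renal carcinoma lines measured by CellTiter-Glo after 48 h treatment with each of 1912 compounds at 11 concentrations. Responses scaled between DMSO (100%) and empty wells (0%) before curve fitting.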

[6] = Quantitative High-Throughput drug screen in 47 multiple myeloma cell lines against the NCATS MIPE library collection: RPMI8226_ATCC cell viability assay (AID 1919871); note: nearly all actives have a fitted effect of over 30% in size
Method in brief: as §1

[7] = Quantitative High-Throughput drug screen in 47 multiple myeloma cell lines against the NCATS MIPE library collection: KMS11_JCRBsus cell viability assay (AID 1919873); note: nearly all actives have a fitted effect of over 50% in size
Method in brief: as §1

[8] = measured here: PEO1 parental Z-AUC
[9] = TFE3-RCC UOK109 viability, measured here: UOK109 Z-AUC
[10] = TFE3-RCC viability, measured here: UOK124 Z-AUC
[11] = TFE3-RCC viability, measured here: UOK145 Z-AUC
Potency is the fitted concentration of half-maximal effect.

Row | Compound | Potency [1] | Potency [2] | Potency [3] | Z-AUC [4] | Z-AUC [4, 8] | Z-AUC ([4]; measured here: PEO4 Z-AUC) | z-score [5, 9] | z-score [5, 10] | z-score [5, 11] | Potency [6] | Potency ([5]; TFE3-RCC UOK109 viability) | Potency [7] | Potency [4]
1 | CC(C)(O)CCc1ccc(OCc2cc(-c3cccc(OC(F)F)c3)c3ncccc3c2)cc1 | inactive | inactive | inactive | -0.38 (inactive) | 0.116 | 0.147 | 0.14 | 0.328 | 0.0594 | – | – | – | –
2 | CS(=O)(=O)N1CCN(Cc2cc3nc(-c4cccc5[nH]ncc45)nc(N4CCOCC4)c3s2)CC1 | – | – | – | 0.0585 (inactive) | 0.321 | 0.781 | -1.55 | -1.58 | -1.5 | 0.264 µM (active) | 105 nM (active) | – | –
3 | CC[C@@H]1C(=O)N(C)c2cnc(Nc3ccc(C(=O)NC4CCC(N5CCN(CC6CC6)CC5)CC4)cc3OC)nc2N1C(C)C (stereo partly specified) | 1.87 µM (active) | 118 nM (active) | 0.0372 µM (active) | – | -2.37 | -1.84 | -1.29 | -2.06 | -1.66 | 8.33 µM (active) | 3720 nM (active) | 0.0296 µM (active) | 87.1 nM (active)
4 | Cc1cn(-c2cc(NC(=O)c3ccc(C)c(Nc4nccc(-c5cccnc5)n4)c3)cc(C(F)(F)F)c2)cn1 | inactive | – | inactive | 0.642 (inactive) | 0.692 | 0.0156 | – | – | – | – | – | 5.26 µM (active) | –
5 | COc1cccc(-c2ccc(NC(=O)C3=C(C(=O)O)CCC3)c(F)c2)c1 | 3.32 µM (active) | – | 18.7 µM (active) | 0.233 (inactive) | 0.433 | 0.985 | – | – | – | – | – | 14.8 µM (active) | –
